According to PubChem BioAssay (NCI):
About 79,000 compounds went through this panel and 15% of them were active in at least one assay; those are over-represented in the sample as a whole. Values without a mark were called inactive. Active and inactive are the calls of the source. Cut-off read from the data, not from the text of the source: active = growth inhibition above about 70%; inactive = the rest.

Experiment: NCI Yeast Anticancer Drug Screen. Data for the mgt1 strain (AID 153)
Settings: S. cerevisiae mgt1 mutant growth inhibition, hits give high values
Experimental: Growth inhibition of yeast strains with defined genetic alterations is measured as a screen for potential anti-cancer activity. Selected strains with alterations in DNA damage repair or cell cycle control were exposed to compounds and growth inhibition was measured relative to vehicle treated controls. The strain used in this assay is mgt1

Row | Compound | growth inhibition (at 1.2 µM) [%] | growth inhibition (at 3.7 µM) [%] | growth inhibition (at 11.0 µM) [%] | growth inhibition (at 33.0 µM) | growth inhibition (at 100.0 µM)
1 | CCOC(=O)C1([Se]c2ccccc2)CCCC1=O (stereo not given) | -4 | -5 | 4 | 32% | 85% (active)
2 | Cn1cnc(N)c1C(=N)[Se] | 1 | -1 | 4 | 44% | 57%
3 | O=P(Oc1ccc(Cl)cc1)(Oc1ccc(Cl)cc1)N1CC1 | -6 | -3 | -5 | -4% | 49%
4 | CO[C@H](/C(C)=C/C=C/C(C)=C/c1coc(C)n1)[C@H](C)[C@H]1C[C@@H](O)[C@@]2(C)O[C@H]2/C=C/[C@@H](C)[C@@H]2C[C@@H](CC(=O)O2)C[C@H]2O[C@@H]2C(=O)O1 | -4 | -14 | -6 | 24% | 94% (active)
5 | COc1cc2ccccc2c2cc([N+](=O)[O-])oc12 | 2 | 11 | 26 | 43% | 59%
6 | Cc1c(N)nc([C@H](CC(N)=O)NC[C@H](N)C(N)=O)nc1C(=O)N[C@H](C(=O)N[C@H](C)[C@@H](O)[C@H](C)C(=O)N[C@H](C(=O)NCCc1nc(-c2nc(C(=O)NCCC[S+](C)C)cs2)cs1)[C@@H](C)O)C(OC1OC(CO)C(O)C(O)C1OC1OC(CO)C(O)C(OC(N)=O)C1O)c1cnc[nH]1 (stereo not given in full) | -3 | 2 | 11 | 35% | 91% (active)
7 | O=c1oc2ccccc2c(O)c1C(c1ccc2c(c1)Cc1ccccc1-2)c1c(O)c2ccccc2oc1=O | 6 | 8 | 31 | 97% (active) | 97% (active)
8 | CCNC(=O)OCC1C2=C(C(=O)C(C)=C(N)C2=O)N2CC3C(N3C)C12OC (stereo not given) | 2 | 2 | 21 | 37% | 74% (active)
